# Measurements taken from PubChem BioAssay (NCATS).
# Results filed as inconclusive are left out. A number with no mark means an inactive call. Active and inactive are the calls of the source. Calls come from the whole dose curve; as a rule, active = well fitted cell-killing curve with a large enough effect; inconclusive = small, poorly fitted or top-dose-only effect, or effect the other way; inactive = no such curve, though single readings can be large or run the other way.
# Experiment: qHTS of pediatric cancer cell lines to identify multiple opportunities for drug repurposing: Confirmatory screen for RD cells (AID 1347124);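 note: cells exposed to compound for 48 h before viability readout; nearly all actives have a fitted effect of over 65% in size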
# Conditions: RD rhabdomyosarcoma cell viability; series mostly up to 45.9 µM; activity change, negative = cytotoxic: at the top concentration
# From the text: Drug repurposing or repositioning has been offered as a strategy for drug development in oncology programs. This approach has special potential for childhood cancers and other rare or orphan diseases, where the expected return on new drug development has been a disincentive to pharmaceuticals.
# In this project we exploit the poly-pharmacology of drugs to discover new indications via phenotypic screening of a panel of 19 well-characterized cell lines derived from solid tumors seen in children and adolescents. The goal is to identify approved drugs with previously unrecognized anticancer properties that has the potential to reveal new mechanisms and biological processes involved in carcinogenesis or drug resistance. We employed a titration-based paradigm (quantitative high-throughput screening or qHTS), where all compounds were tested at multiple concentrations for their effect on cell viability. Concentration-response curves (CRCs) were derived directly from the primary screen, and both potency and efficacy values were used to identify compounds with robust bioactivity profiles. We screened the NIH Chemical Genomics Center (NCGC) Pharmaceutical Collection (NPC) and Mechanism Interrogation Plate (MIPE) small molecule collections of approved and investigational compounds against these cell lines; and measured metabolically active cells after 48 hours of compound treatment as a proxy for cell viability.
# Assay Submitter: Nathalia J. Martinez, National Center for Advancing Translational Sciences, National Institutes of Health, Rockville, MD, USA; email: natalia.martinez@nih.gov
# [1] Shen, M et al. Quantitative high-throughput phenotypic screening of pediatric cancer cell lines identifies multiple opportunities for drug repurposing. Oncotarget 2017 Dec 19;9(4):4758-4772. PMID 29435139.
# The cells were obtained from University of North Carolina (UNC), Pediatric Preclinical Testing Program (PPT), and Coriell Institute (CI).
# qHTS cell viability assay:
# Cells were assayed in growth media at a density of 500-1,000 cells/well. Five microliters of cells were dispensed into 1,536-well, white, solid-bottom, TC-treated plates (Greiner Bio One) using a multidrop dispenser and incubated at 37 degrees C, 5% CO2, under a humidified atmosphere for 5 hours. Twenty-three nanoliters of compounds and controls (neutral control DMSO or positive control bortezomib at final concentration of 2.3 µM) were subsequently transferred by Kalypsys pintool. For primary screens, the MIPE collection was tested at 11-point dilutions (final concentrations range from 0.78 nM to 46 µM) and the NPC collection at 8-point dilutions (final concentrations range from 0.59 nM to 46 µM). Compounds tested in follow-up screens were assayed at 11-point dilutions. Cells were incubated for 48 hours, followed by addition of 3 µL of CellTiter-Glo (Promega). After a 15 min incubation at room temperature, samples were analyzed for luminescence intensity using a ViewLux High-throughput CCD imager equipped with clear filters.
# % is set by controls: 0 for no effect and ±100 for the full control effect; potency is the fitted concentration of half-maximal effect.
SMILES,Potency,"activity change, negative = cytotoxic [%]"
COc1cc2c(c(OC)c1OC)-c1ccc(OC)c(=O)cc1[C@@H](NC(C)=O)CC2,70.8 nM (active),
CC(C)NCC(O)c1ccc(O)c(O)c1 (stereo unspecified),,-9.55
NC(=O)NO,,2.06
CC(C)Cc1ccc(C(C)C(=O)O)cc1 (stereo unspecified),1310 nM (active),
CS(=O)(=O)CCNCc1ccc(-c2ccc3ncnc(Nc4ccc(OCc5cccc(F)c5)c(Cl)c4)c3c2)o1,,-21.7
NC12CC3CC(CC(C3)C1)C2,,6.19
COC(=O)Nc1nc2ccc(C(=O)c3cccs3)cc2[nH]1,233 nM (active),
O=C1c2c(O)ccc(O)c2C(=O)c2c(NCCNCCO)ccc(NCCNCCO)c21,2610 nM (active),
CN(Cc1cnc2nc(N)nc(N)c2n1)c1ccc(C(=O)N[C@@H](CCC(=O)O)C(=O)O)cc1,82.7 nM (active),
CN1CCN(CCCN2c3ccccc3Sc3ccc(Cl)cc32)CC1,18500 nM (active),
CC#C[C@]1(O)CC[C@H]2[C@@H]3CCC4=CC(=O)CCC4=C3[C@@H](c3ccc(N(C)C)cc3)C[C@@]21C,,-14
CC[C@@]1(O)C(=O)OCc2c1cc1n(c2=O)Cc2cc3c(CN(C)C)c(O)ccc3nc2-1,5850 nM (active),
O=C(Nc1ccc([N+](=O)[O-])cc1Cl)c1cc(Cl)ccc1O,4560 nM (active),
Clc1ccc(C(c2ccccc2Cl)C(Cl)Cl)cc1 (stereo unspecified),,4.11
CCC1(c2ccccc2)C(=O)NCNC1=O,,17.2
CC(CCc1ccc(O)cc1)NCCc1ccc(O)c(O)c1 (stereo unspecified),,11.3
